Test results reported in PubChem BioAssay (EPA / NIEHS).
Records with an inconclusive call do not appear. Calls of active or inactive are those of the source. Rule for the calls, unless noted: active = hit-call score of the fitted dose curve at least 0.9, where 1 is the maximum; inconclusive = response in the unintended direction; inactive = score below 0.9.

What was measured:
IYD (gene 389434) = experiment: CCTE_GLTED_hIYD: CCTE's human Iodotyrosine Deiodinase (xIYD) Inhibition Assay, Great Lakes Toxicology and Ecology Division (GLTED) Lab (AID 2284317);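 note: cell-free human IYD enzyme made in baculovirus insect cells; iodide freed from monoiodotyrosine measured by cerium arsenite color change at 420 nm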
How it was run: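 hIYD: baculovirus-expressed human IYD deiodinated monoiodotyrosine for 3 h with test chemical; free iodide was measured by Sandell-Kolthoff absorbance at 420 nm and normalized to MNT and DMSO/NaOH controls.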

[1] = VALA_TUBHUV_Agonist_CellCount: Viability Assessment in the VALA Sciences human Umbilical Vein Endothelial Tubule Formation (TUBHUV) Agonism Assay (AID 2284309)
How it was run: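 HUVEC co-cultured 1:3 with HDF for 3 days in 10 ng/ml VEGF, then compounds added in VEGF medium for a further 3 days (72 h). Nuclear-stain/CD31 imaging cell count. Positive-direction fit versus 0.1% DMSO vehicle.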

[2] = VALA_TUBHUV_Antagonist_CellCount: Viability Assessment in the VALA Sciences human Umbilical Vein Endothelial Tubule Formation (TUBHUV) Antagonism Assay (AID 2284310)
How it was run: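 HUVEC co-cultured with HDF (1:3) 3 days in 10 ng/ml VEGF, then 3 days with compounds in VEGF medium. Fixed, nuclear stain and CD31 immunofluorescence, imaged; cell counts fitted versus 0.1% DMSO, loss of signal read as lower viability.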

[3] = VALA_TUBIPS_Agonist_TubuleLength: VALA Sciences human iPS-derived Endothelial Tubule Formation (TUBIPS) Agonism Assay (AID 2284311)
How it was run: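 Human iPS-derived endothelial cells were exposed to compound for 72 h. Tubule formation was imaged by high-content fluorescence and scored as gain of signal relative to DMSO vehicle (agonist mode).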

[4] = VALA_MIGHUV2_CellCount: Viability Assessment in the VALA Sciences human Umbilical Vein Endothelial Cell Migration (MIGHUV) Assay, Area of Scratch Wound after Recovery (AID 2284314)
How it was run: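 Scratch-wounded HUVEC monolayers received test chemical within 30 min, 6-point concentration response in triplicate, 0.1 % DMSO vehicle. After 24 h wound recovery, fixed cells were Hoechst-stained and nuclei imaged; loss of signal versus DMSO indicates reduced viability.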

[5] = VALA_MIGHUV2_WoundArea: VALA Sciences human Umbilical Vein Endothelial Cell Migration (MIGHUV) Assay, Area of Scratch Wound after Recovery (AID 2284316)
How it was run: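 HUVEC seeded at 9000 cells/well, scratched after 24 h; test chemical added within 30 min, 6-point concentration response in triplicate (0.1% DMSO vehicle). After 24 h wound recovery, cells fixed and Hoechst-stained nuclei in wound area imaged; Cytochalasin D reference control.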

[6] = IUF_NPC2c_oligodendrocyte_migration_120hr: Leibniz Research Institute for Environmental Medicine (IUF) 120-hour Neural Progenitor Cell Migration Assay for Oligodendrocyte Migration (NPC2c) (AID 2284297; active = hit-call score of the fitted dose curve at least 0.9, where 1 is the maximum; inactive = score below 0.9;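 note: O4-positive oligodendrocyte migration distance divided by radial glia migration distance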)
How it was run: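 Human fetal cortex-derived neural progenitor spheres (0.3 mm) were plated on poly-D-lysine/laminin in N2 differentiation medium and exposed to 7 concentrations for 120 h, with half-medium renewal at day 3. Oligodendrocyte migration distance was normalized to radial glia migration, relative to DMSO.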

[7] = IUF_NPC2a_radial_glia_migration_120hr: Leibniz Research Institute for Environmental Medicine (IUF) 120-hour Neural Progenitor Cell Migration Assay for Radial Glia Migration (NPC2a) (AID 2284298; active = hit-call score of the fitted dose curve at least 0.9, where 1 is the maximum; inactive = score below 0.9)
How it was run: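 Single 0.3 mm primary human fetal-cortex (GW 16-19) NPC spheres were plated on poly-D-lysine/laminin in N2 differentiation medium and exposed from day 0 for 120 h, half-medium refreshed day 3. Migration distance came from Hoechst nuclei-density imaging, relative to DMSO.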

[8] = IUF_NPC2a_radial_glia_migration_72hr: Leibniz Research Institute for Environmental Medicine (IUF) 72-hour Neural Progenitor Cell Migration Assay for Radial Glia Migration (NPC2a) (AID 2284299; active = hit-call score of the fitted dose curve at least 0.9, where 1 is the maximum; inactive = score below 0.9)
How it was run: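 Human fetal neural progenitor spheres (0.3 mm) plated on poly-D-lysine/laminin in N2 differentiation medium and exposed from day 0 at 7 concentrations; radial glia migration distance from sphere edge measured at 72 h on brightfield images, mean of four directions, vs DMSO.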

[9] = IUF_NPC2b_neuronal_migration_120hr: Leibniz Research Institute for Environmental Medicine (IUF) 120-hour Neural Progenitor Cell Migration Assay for Neuron Migration (NPC2b) (AID 2284300; active = hit-call score of the fitted dose curve at least 0.9, where 1 is the maximum; inactive = score below 0.9)
How it was run: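 Primary human fetal cortex neural progenitor spheres (0.3 mm) plated on poly-D-lysine/laminin in N2 differentiation medium, exposed 120 h with half-medium refresh at day 3. TUBB3-stained neuron distance from sphere core, normalized to radial glia migration, versus DMSO.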

[10] = IUF_NPC3_neuronal_differentiation_120hr: Leibniz Research Institute for Environmental Medicine (IUF) 120-hour Neuronal Differentiation Assay (NPC3) (AID 2284301; active = hit-call score of the fitted dose curve at least 0.9, where 1 is the maximum; inactive = score below 0.9)
How it was run: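 Single 0.3 mm neurospheres from human fetal cortex were plated in differentiation medium containing test compound. Medium was half-replaced on day 3. After 120 h cells were fixed, immunostained and imaged, and neuronal fraction was scored against DMSO control.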

[11] = IUF_NPC4_neurite_length_120hr: Leibniz Research Institute for Environmental Medicine (IUF) 120-hour Neuronal Morphology Assay for Neurite Length (NPC4) (AID 2284302; active = hit-call score of the fitted dose curve at least 0.9, where 1 is the maximum; inactive = score below 0.9)
How it was run: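 Read-out is mean neurite length in µm of TUBB3-positive neurons, skeletonized from high-content fluorescence images after 120 h. Single 0.3 mm primary human neural progenitor spheres differentiated on poly-D-lysine/laminin under continuous compound exposure; DMSO was baseline.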

[12] = IUF_NPC5_oligodendrocyte_differentiation_120hr: Leibniz Research Institute for Environmental Medicine (IUF) 120-hour Oligodendrocyte Differentiation Assay (NPC5) (AID 2284304);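 note: primary human fetal neural progenitor spheres plated to migrate and differentiate; share of O4-positive cells among Hoechst nuclei found by CNN image analysis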
How it was run: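 Primary human fetal (GW 16-19) neural progenitor spheres (0.3 mm) plated on poly-D-lysine/laminin in N2 differentiation medium, exposed from day 0 for 120 h with half-medium refresh at day 3; O4-positive cells as percent of Hoechst nuclei, CNN-identified, versus DMSO.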

[13] = IUF_NPC4_neurite_area_120hr: Leibniz Research Institute for Environmental Medicine (IUF) 120-hour Neuronal Morphology Assay for Neurite Area (NPC4) (AID 2284305)
How it was run: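 Neurite area is read out as the mean pixel area, excluding nuclei, of skeletonized TUBB3-positive neurons imaged after 120 h. Primary human neural progenitor spheres differentiated on poly-D-lysine/laminin with compound present from day 0. Activity was referenced to DMSO controls.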

[14] = IUF_NPC2-5_cytotoxicity_72hr: Cytotoxicity Assessment at 72 hours in the Leibniz Research Institute for Environmental Medicine (IUF) Neural Progenitor Cell Migration and Differentiation Assay for Cytotoxicity (NPC2-5) (AID 2284306);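 note: LDH release into supernatant measured by resorufin fluorescence marking membrane damage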
How it was run: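 Membrane integrity loss was scored from fluorescence (RFU) of resorufin generated by LDH in culture supernatant, 72 h after dosing. Differentiating human progenitor spheres received seven serial compound concentrations alongside a solvent control.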

[15] = IUF_NPC2-5_cytotoxicity_120hr: Cytotoxicity Assessment at 120 hours in the Leibniz Research Institute for Environmental Medicine (IUF) Neural Progenitor Cell Migration and Differentiation Assay (NPC2-5) (AID 2284307);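 for AC50: LDH released into supernatant as membrane damage marker via resorufin fluorescence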
How it was run: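 Human fetal neural progenitor spheres (0.3 mm, GW 16-19 cortex) were plated on poly-D-lysine/laminin in N2 differentiation medium and exposed for 120 h, with half-medium refresh at day 3. LDH release into supernatant was read by resorufin fluorescence.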

[16] = IUF_NPC2-5_cell_number_120hr: Cell Number Assessment at 120 hours in the Leibniz Research Institute for Environmental Medicine (IUF) Neural Progenitor Cell Migration and Differentiation Assay (NPC2-5) (AID 2284308; active = hit-call score of the fitted dose curve at least 0.9, where 1 is the maximum; inactive = score below 0.9;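 note: count of Hoechst-stained nuclei in migration zone around plated human neural progenitor spheres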)
How it was run: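 Primary human fetal neural progenitor spheres (GW 16-19, 0.3 mm) plated on poly-D-lysine/laminin in N2 differentiation medium, exposed from day 0 for 120 h with half-medium refresh at day 3; Hoechst-positive nuclei counted in migration area versus DMSO control.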

[17] = IUF_NPC2-5_viability_120hr: Viability Assessment at 120 hours in the Leibniz Research Institute for Environmental Medicine (IUF) Neural Progenitor Cell Migration and Differentiation Assay (NPC2-5) (AID 2284312; active = hit-call score of the fitted dose curve at least 0.9, where 1 is the maximum; inactive = score below 0.9)
How it was run: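 Alamar blue resorufin fluorescence read after 5 days of differentiation, with compound present from day 0 and replenished at day 3. Primary hNPC spheres on laminin-coated plates, 37C; seven concentrations plus solvent control, fitted against DMSO.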

[18] = VALA_MIGHUV2_Bcatenin: VALA Sciences human Umbilical Vein Endothelial Cell Migration (MIGHUV) Assay, Nuclear Translocation of beta-Catenin after Recovery (AID 2284315)
How it was run: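 HUVEC (4000 cells/well) scratch-wounded, dosed within 30 min over 6 concentrations in triplicate, recovered 24 h. After fixation, Hoechst and anti-beta-catenin immunofluorescence imaged for nuclear CTNB. Gain of signal versus 0.1% DMSO.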

[19] = VALA_TUBIPS_Antagonist_TubuleLength: VALA Sciences human iPS-derived Endothelial Tubule Formation (TUBIPS) Antagonist Assay (AID 2284313)
How it was run: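 Cells grown 3 days with 10 ng/ml VEGF, then exposed to compounds in VEGF medium for another 3 days. After fixation, nuclear stain and CD31 immunofluorescence imaging gave mean total tubule length against 0.1% DMSO; suramin (100 uM) inhibition control.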

Measured: AC50

CCN(CC)CCOc1ccc(C(=C(Cl)c2ccccc2)c2ccccc2)cc1
active: IYD (gene 389434) 16 µM

CCCCCCCCCCCCCCOS(=O)(=O)O
active: IYD (gene 389434) 29.6 µM

Cc1c(C)c2c(c(C)c1O)CCC(C)(COc1ccc(CC3SC(=O)NC3=O)cc1)O2 (stereo unspecified)
active: IYD (gene 389434) 94.7 µM

Cc1ccc(-c2cc(C(F)(F)F)nn2-c2ccc(S(N)(=O)=O)cc2)cc1
inactive: [1] | [2] | [3] | [4] | [5]

CN(C)CCCN1c2ccccc2Sc2ccc(Cl)cc21
active: [6] 16.1 µM | [7] 14.2 µM | [8] 15.1 µM | [9] 15 µM | [10] 7.59 µM | [11] 6.02 µM | [12] 0.756 µM | [13] 8.38 µM | [14] 15.3 µM | [15] 5.75 µM | [16] 12.8 µM | [17] 10.9 µM

O=C1NC(=O)C(c2ccccc2)(c2ccccc2)N1
not listed: IYD (gene 389434) | [1] | [2] | [3] | [4] | [5] | [18] | [19]
inactive: all other assays above

OCC(O)CO
not listed: IYD (gene 389434) | [1] | [2] | [3] | [4] | [5] | [18] | [19]
inactive: all other assays above

CCCCC(CC)COP(=O)(OCC(CC)CCCC)OCC(CC)CCCC (stereo unspecified)
inactive: [1] | [2] | [4]

S=c1[nH]c2ccccc2s1
inactive: IYD (gene 389434)

O=C1OC(c2ccc(O)cc2)(c2ccc(O)cc2)c2ccccc21
inactive: [1] | [2] | [3] | [18] | [5]

CC(=O)CC(c1ccccc1)c1c(O)c2ccccc2oc1=O (stereo unspecified)
not listed: IYD (gene 389434) | [1] | [2] | [3] | [4] | [5] | [18] | [19]
inactive: all other assays above

O=Cc1ccccc1C=O
active: IYD (gene 389434) 60.2 µM

Nc1nc(Cl)nc2c1ncn2[C@H]1C[C@H](O)[C@@H](CO)O1
active: [1] 1.56 µM | [19] 1.78 µM | [4] 2.48 µM | [5] 28.9 µM
inactive: [2] | [18]

COC(=O)[C@H]1[C@H]2C[C@@H]3c4[nH]c5cc(OC)ccc5c4CCN3C[C@H]2C[C@@H](OC(=O)c2cc(OC)c(OC)c(OC)c2)[C@@H]1OC
inactive: [1] | [3] | [4] | [5]
